Measurements published in PubChem BioAssay (NCI).
About 83,000 compounds went through this panel and 20% of them were active in at least one assay; those are over-represented in the sample as a whole.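 Percent growth is the endpoint: 0 to 100 indicates growth inhibition (40 means 60% inhibition), 0 means no net growth, and negative values indicate cell death.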 Unmarked numbers belong to inactive results. The source made the active and inactive calls. The calls were made as follows: active = growth percent below 10; inactive = the rest.

Experiments:
Assay in all cases: NCI-60 one-dose screen, 48 h (100 = growth as untreated, 0 = no growth, -100 = all killed)
SK-MEL-2 melanoma = details: 10 µM unless noted
EKVX NSCLC = details: 10 µM unless noted
SN12C renal = details: 10 µM unless noted
UO-31 renal = details: 10 µM unless noted
TK-10 renal = details: 10 µM unless noted
ACHN renal = details: 10 µM unless noted
CAKI-1 renal = details: 10 µM unless noted
A498 renal = details: 10 µM unless noted
CCRF-CEM leukemia = details: 10 µM unless noted
MOLT-4 leukemia = details: 10 µM unless noted
SR leukemia = details: 10 µM unless noted
RPMI-8226 leukemia = details: 10 µM
OVCAR-8 ovarian = details: 10 µM unless noted
OVCAR-5 ovarian = details: 10 µM unless noted
OVCAR-4 ovarian = details: 10 µM unless noted
SK-OV-3 ovarian = details: 10 µM
IGROV1 ovarian = details: 10 µM unless noted
OVCAR-3 ovarian = details: 10 µM unless noted
HS 578T breast = details: 10 µM unless noted
NCI/ADR-RES ovarian = details: 10 µM unless noted

Row | SMILES | growth (SK-MEL-2 melanoma) | growth (EKVX NSCLC) | growth (SN12C renal) | growth (UO-31 renal) | growth (TK-10 renal) | growth (ACHN renal) | growth (CAKI-1 renal) | growth (A498 renal) | growth (CCRF-CEM leukemia) | growth (MOLT-4 leukemia) | growth (SR leukemia) | growth (RPMI-8226 leukemia) | growth (OVCAR-8 ovarian) | growth (OVCAR-5 ovarian) | growth (OVCAR-4 ovarian) | growth (SK-OV-3 ovarian) | growth (IGROV1 ovarian) | growth (OVCAR-3 ovarian) | growth (HS 578T breast) | growth (NCI/ADR-RES ovarian)
1 | CN1CCC(OC2c3ccccc3CCc3ccccc32)CC1 | 113% | 84.9% | 93.9% | 73.4% | 89% | 97.5% | 75.4% | 77.9% | 94.1% | 99.5% | 96.5% | 88% | 97.6% | 95.3% | 94.4% | 96% | 109% | 106% | 87.4% | 96.5%
2 | Clc1ccc(C2=NN(c3ccccc3)[C@H](c3cn(-c4ccccc4)nc3-c3ccccc3)C2)cc1 | 97.7% | 94.9% | 103% | 94.8% | 114% | 103% | 99.9% | 109% | 116% | 93.6% | 118% | 112% | 106% | 97.8% | 105% | 107% | 104% | 113% | 131% | 105%
3 | COc1ncnc2c1ncn2C/C(Br)=C(\Br)CCl | 51.6% | 114% | 10.8% | -56.8% (active) | 51.3% | 14.9% | 96.2% | 94.8% | -38.7% (active) | 18.9% | 8.2% (active) | -25.4% (active) | 0.995% (active) | 62.1% | -47.1% (active) | 148% | 11.5% | -94.2% (active) | 23.5% | -40.4% (active)
4 | COc1cccc(C2C3=C(COC3=O)N(CCO)c3cc4c(cc32)CCC4)c1 (stereo not given) | 36.8% | 27.9% | 19.5% | 42.3% | 53.8% | 35.5% | 4.92% (active) | -19.8% (active) | 20.9% | 24.3% | 29.4% | 28.1% | 20.9% | 32.9% | 10.3% | 20.9% | 8.37% (active) | -46% (active) | 2.16% (active) | -43.2% (active)
5 | O=C1OCC2=C1C(c1ccc3c(c1)OCO3)CC(=O)N2c1cccc(Cl)c1 (stereo not given) | 103% | 96.3% | 95.9% | 85.1% | 99.6% | 103% | 90.2% | 84.6% | 90.9% | 95.2% | 98.6% | 90.1% | 102% | 106% | 93.5% | 97.5% | 104% | 109% | 94.5% | 98.9%
6 | COc1ccccc1CNCCCCCCCCCCCCN1C(=O)c2ccc3c4c(ccc(c24)C1=O)C(=O)N(CCCCCCCCCCCCNCc1ccccc1OC)C3=O | 107% | 109% | 74.1% | 109% | -46.7% (active) | 78.4% | 102% | -60.4% (active) | 50.4% | 64.6% | 7.77% (active) | 2.41% (active) | -60.9% (active) | 100% | 92.3% | 117% | 83% | 44.5% | -9.15% (active) | 85%
7 | COc1ccc(-c2nc3sccn3c2/C=C/C(=O)c2cc(OC)c(OC)c(OC)c2)cc1OC | -7.87% (active) | 34.3% | 40.3% | 14% | 82.6% | 21.4% | 3.29% (active) | -2.58% (active) | 21.6% | 31.4% | 14.6% | 10.9% | 25.6% | 79.1% | 21.9% | 26.3% | 34.1% | 2.79% (active) | 3.84% (active) | -9.5% (active)
8 | COc1ccc(-c2csc3c2-n2cccc2C3=O)cc1O | 26.9% | 56% | 29.6% | 31.5% | 51.3% | 31.7% | 43.1% | 38.5% | 0.363% (active) | -10.8% (active) | -6.8% (active) | -19.8% (active) | 5.09% (active) | 84.5% | 37.4% | 1.75% (active) | 20.3% | -38.7% (active) | 32.7% | -25.4% (active)
